Test [1] in a line: NCATS anti-infectives library activity on HEK293 viability as a counter-qHTS vs the C. elegans viability qHTS (AID 1745854).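 Also: HEK293 cells exposed to compounds for 24 hr before the viability read.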 Also: potency is read from the fitted curve at half-maximal effect. The procedure, abridged:
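Cytotoxicity in human HEK293 cells is measured by ATP-dependent CellTiter-Glo luminescence following a 24 hr incubation with titrated library compounds at 37C. Top final concentration is 41.7 uM.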
(Quantitative high-throughput screening tests each substance at several concentrations.)

The target of test [2] is Glutathione peroxidase 1 (Homo sapiens) (UniProt P07203). In words: Primary qHTS Assay for Inhibitors of Recombinant Selenoprotein Glutathione Peroxidase 1 (GPX1) (AID 1845191). Also: nearly all actives have a fitted effect of over 65% in size. Also: potency is read from the fitted curve at half-maximal effect. The method in brief:
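GR-coupled assay: compounds preincubated 30 min at room temperature with GPX1, then reaction started with CHP; final 10 nM GPX1, 1 mM GSH, 0.5 mM CHP, 0.5 mM NADPH, 100 nM GR, 0.01% BSA, pH 7.5 Tris buffer. NADPH fluorescence (340/450 nm) read at 0 and 15 min.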

Test [3] has as its target Phospholipid hydroperoxide glutathione peroxidase GPX4 (Homo sapiens) (UniProt P36969). Kind of test: Primary qHTS Assay for Inhibitors of Recombinant Selenoprotein Glutathione Peroxidase 4 (GPX4) (AID 1845192). Also: nearly all actives have a fitted effect of over 65% in size. As to activity change, negative = inhibition: series mostly up to about 50 µM; % is scaled to controls: 0 for no effect and ±100 for the full control effect. The procedure, abridged: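 GR-coupled assay: recombinant GPX4 preincubated 30 min with compound at room temperature; final 200 nM GPX4, 1 mM GSH, 0.5 mM cumene hydroperoxide, 0.5 mM NADPH, 100 nM GR, 0.01% BSA, pH 7.5 Tris. NADPH fluorescence (340/450 nm) read at 0 and 15 min.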

The target of test [4] is Luciferin 4-monooxygenase (Photinus pyralis) (UniProt P08659). Kind of test: Primary firefly luciferase (FLuc) qHTS assay for identification of artifact compounds. (AID 1845220). Also: nearly all actives have a fitted effect of over 60% in size.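 As to activity change, negative = inhibition: series mostly up to about 54 µM; plate controls were DMSO vehicle for no effect and no enzyme for full effect.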 Conditions: outcome: dose series up to 54.1 µM. The method in brief:
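Titrated compounds were incubated 15 min at RT, protected from light, with luciferin and ATP at 10 uM; reaction started with 10 nM FLuc, luminescence imaged at 5 min, and concentration-response fitted by Hill equation.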

A short description of test [5]: Primary fluorescence-based thiol-reactive (MSTI) qHTS assay for identification of artifact compounds. (AID 1845221).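 Also: series mostly up to about 54 µM; thiol-reactive compounds lower the probe fluorescence signal; nearly all actives have a fitted effect of over 65% in size.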 The method in brief:
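First, 4 uM MSTI in 2% DMSO/PBS pH 7.4 was dispensed; next, compounds were added; then plates sat 1 h at room temperature without light. Finally, emission at 598 nm was recorded.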

In test [6] the test system is Nanoluciferase (engineered Oplophorus gracilirostris luciferase). Kind of test: Primary Nanoluciferase (NLuc) qHTS assay for identification of artifact compounds. (AID 1845222).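 Also: NLuc secreted into diluted conditioned medium of S16 cells; series mostly up to about 54 µM; 0% = DMSO and -100% = no enzyme.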 The method in brief:
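qHTS format, against NLuc in S16 cell-conditioned medium. Nano-Glo substrate 1:100 was added after 15 min at room temperature. Luminescence was taken after a further 5 min.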

The nature of test [7]: Primary redox qHTS assay for identification of artifact compounds. (AID 1845223).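 Also: 0% = DMSO and 100% = reference compound.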 The method in brief:
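Amplex Red (25 uM) and HRP (250 mU/mL) in HBSS, with compounds for 15 min, then 250 uM DTT for 30 min, room temperature, dark. Fluorescence 525/598 nm read; normalized to DMSO and 10 uM DA3003; Hill fit.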

Test [8] in a line: Quantitative High-Throughput drug screen in 47 multiple myeloma cell lines against the NCATS MIPE library collection: FR4_PLB cell viability assay (AID 1918924; also: nearly all actives have a fitted effect of over 35% in size; also: potency is read from the fitted curve at half-maximal effect). The method in brief:
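Inhibition of cell viability is measured here. Each line was plated at 500 cells per well, treated with MIPE 4.0 drugs, kept 48 hours at 37C, then assayed for ATP content by CellTiter-Glo luminescence.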

Test [9] can be described thus: Quantitative High-Throughput drug screen in 47 multiple myeloma cell lines against the NCATS MIPE library collection: Delta47_JCRB cell viability assay (AID 1918925; also: nearly all actives have a fitted effect of over 45% in size; also: potency is read from the fitted curve at half-maximal effect). The method in brief: (§1)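 Primary qHTS used for cherry-picking: cells at 500/well, library compounds for 48 h (37C, 5% CO2), luminescent ATP assay.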
A short description of test [10]: Quantitative High-Throughput drug screen in 47 multiple myeloma cell lines against the NCATS MIPE library collection: EJM_DSMZ cell viability assay (AID 1918926; also: nearly all actives have a fitted effect of over 30% in size; also: potency is read from the fitted curve at half-maximal effect). The procedure, abridged: as §1
Test [11] is described as follows: Quantitative High-Throughput drug screen in 47 multiple myeloma cell lines against the NCATS MIPE library collection: AMO1_DSMZ cell viability assay (AID 1918927; also: nearly all actives have a fitted effect of over 30% in size; also: potency is read from the fitted curve at half-maximal effect). The procedure, abridged:
as §1

The target in test [12] is Nicotinamide N-methyltransferase (Homo sapiens) (UniProt P40261). In words: Confirmatory Screen for Target Class Profiling of Small Molecule Inhibitors of Methyltransferases (AID 1745852). Conditions: MTase-Glo luminescence, SAH detection, recombinant enzyme; measured here: NNMT max response; stronger effect = lower value.
Nicotinamide N-methyltransferase (Homo sapiens), sequence (P40261 whole entry, looked up): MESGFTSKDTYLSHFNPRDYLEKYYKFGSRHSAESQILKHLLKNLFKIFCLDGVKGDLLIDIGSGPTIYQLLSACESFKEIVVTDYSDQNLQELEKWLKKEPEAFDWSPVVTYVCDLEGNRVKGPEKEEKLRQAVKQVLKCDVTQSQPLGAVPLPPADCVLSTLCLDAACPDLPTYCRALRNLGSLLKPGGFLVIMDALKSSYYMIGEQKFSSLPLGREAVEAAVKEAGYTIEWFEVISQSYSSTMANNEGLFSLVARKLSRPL
Test [13] has as its target Phenylethanolamine N-methyltransferase (Homo sapiens) (UniProt P11086). The test is described as above. Conditions: MTase-Glo luminescence, SAH detection, recombinant enzyme; measured here: PNMT max response; stronger effect = lower value.
The target in test [14] is Metallo-beta-lactamase type 2 (Klebsiella pneumoniae) (UniProt C7C422). In words: qHTS to identify inhibitors of the New Delhi Metallo-beta-lactamase (NDM): assay validation screen against the NCATS LOPAC Collection (AID 1794843).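 Also: nitrocefin turnover by NDM-1 measured as 485 nm absorbance at plateau; series mostly up to about 38 µM; % is scaled to controls: 0 for no effect and ±100 for the full control effect.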 The procedure, abridged: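 NDM-1 at 2 nM final in 50 mM HEPES pH 7.0, 1 uM ZnSO4, 0.01% Tween20, preincubated with LOPAC compounds pinned in DMSO; 50 uM nitrocefin (stock) added. Hydrolysis read as absorbance at 485 nm in the plateau phase.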
Metallo-beta-lactamase type 2 (Klebsiella pneumoniae), sequence (C7C422 whole entry, looked up): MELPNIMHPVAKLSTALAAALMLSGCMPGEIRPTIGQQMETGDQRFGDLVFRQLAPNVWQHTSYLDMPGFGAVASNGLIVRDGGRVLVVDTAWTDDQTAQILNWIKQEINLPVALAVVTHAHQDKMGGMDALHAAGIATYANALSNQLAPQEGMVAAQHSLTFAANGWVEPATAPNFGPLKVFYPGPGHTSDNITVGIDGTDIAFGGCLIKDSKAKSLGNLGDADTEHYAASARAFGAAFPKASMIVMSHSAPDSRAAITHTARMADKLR

Records with an inconclusive call do not appear. A structure can be active in one record and inactive in another. The source made the active and inactive calls. Calls follow the shape of the dose curve; as a rule, active = well fitted curve in the direction sought with a large enough effect; inconclusive = small, poorly fitted or top-dose-only effect, or another doubt; inactive = no such curve, though single readings can be large; an effect the other way counts as inactive or inconclusive.

Glutathione peroxidase 1 (Homo sapiens), sequence (P07203 whole entry, looked up): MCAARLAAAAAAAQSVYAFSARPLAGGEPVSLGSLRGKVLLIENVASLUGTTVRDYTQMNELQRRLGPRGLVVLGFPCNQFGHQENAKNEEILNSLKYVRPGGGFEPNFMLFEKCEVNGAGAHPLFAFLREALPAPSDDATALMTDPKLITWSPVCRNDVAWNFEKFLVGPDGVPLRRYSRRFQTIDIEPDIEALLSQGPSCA
Phospholipid hydroperoxide glutathione peroxidase GPX4 (Homo sapiens), sequence (P36969 whole entry, looked up): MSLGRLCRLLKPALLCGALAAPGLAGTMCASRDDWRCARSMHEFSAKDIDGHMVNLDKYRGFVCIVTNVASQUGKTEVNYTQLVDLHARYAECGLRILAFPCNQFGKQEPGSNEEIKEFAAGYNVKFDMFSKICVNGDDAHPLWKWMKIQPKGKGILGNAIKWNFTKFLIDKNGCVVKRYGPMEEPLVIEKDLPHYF
Phenylethanolamine N-methyltransferase (Homo sapiens), sequence (P11086 whole entry, looked up): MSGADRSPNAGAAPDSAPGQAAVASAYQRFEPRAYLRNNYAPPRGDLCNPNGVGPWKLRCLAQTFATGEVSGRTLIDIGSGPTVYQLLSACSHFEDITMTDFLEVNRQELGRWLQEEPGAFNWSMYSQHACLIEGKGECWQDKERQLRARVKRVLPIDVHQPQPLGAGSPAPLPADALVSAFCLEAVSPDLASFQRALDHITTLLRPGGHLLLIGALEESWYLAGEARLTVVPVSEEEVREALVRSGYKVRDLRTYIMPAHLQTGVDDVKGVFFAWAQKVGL

In the case of `O=P(O)(O)C(O)(Cc1cccnc1)P(=O)(O)O`, the Potency result in test [1], in test [2], in test [3], in test [5], in [7] and in [8] was “inactive” throughout. The Potency result in [9], in test [10] and in [11] was “inactive” in each case. Moreover, the activity change, negative = inhibition in [4] is -16.9% [at 6.45 µM] (inactive). The outcome in [4] and in [6] was “inactive” in each case.
For `CNS(=O)(=O)CCc1ccc2[nH]cc(C3CCN(C)CC3)c2c1`, the activity in test [12] is -12.2%; in [13], -2.32%. Moreover, the outcome in [14], in test [4] and in test [6] was “inactive” each time. In addition, the Potency result in [2], in test [3], in [5] and in [7] was “inactive” each time. The values for the Potency in test [8], in test [9] and in [11] were 16.6 µM (active), 1.18 µM (active) and 2.35 µM (active), respectively.
For `CC(C)NCC(O)c1ccc(NS(C)(=O)=O)cc1` (stereo not drawn), in [14], the outcome is “inactive”. In addition, the Potency result in test [2], in [3], in test [9] and in [10] was “inactive” throughout.
As to `Nc1nc(=S)c2[nH]cnc2[nH]1`, the Potency in test [1] is 3.55 µM (active); in test [8], 1.66 µM (active); in [9], 2.96 µM (active). Also, the Potency result in test [2] and in test [3] was “inactive” throughout.
Take `CCN(CC)CC#CCOC(=O)C(O)(c1ccccc1)C1CCCCC1` (stereo not drawn): the outcome in test [14] was “inactive”. The Potency result in test [2], in [3], in test [9] and in [10] was “inactive” throughout.
As for `CC(N)C12CC3CC(CC(C3)C1)C2` (stereo not drawn), the Potency entry in test [1], in test [3], in test [9] and in [10] was “inactive” each time. Besides, the Potency in test [2] was 6.4 µM (active) and inactive.
As to `NC(=O)c1ccc2[nH]ccc2c1`, the outcome in test [14] is “inactive”. The Potency result in test [2], in [3] and in test [9] was “inactive” in each case.
With `C1CCC(C(CC2CCCCN2)C2CCCCC2)CC1` (stereo not drawn), the Potency in [1] was 15.8 µM (active); in [8], 11.8 µM (active); in [9], 13.2 µM (active); in [10] it was 26.4 µM (active); in [11], 18.7 µM (active). Also, the Potency entry in [2] and in test [3] was “inactive” each time.
Consider `CCOC(=O)c1ccc(OC(=O)CCCCCN=C(N)N)cc1`, for which the Potency entry in [1], in [2], in [3], in test [9], in [10] and in test [11] was “inactive” throughout.
As for `Nc1nc(N)c2nc(CNc3ccc(C(=O)NC(CCC(=O)O)C(=O)O)cc3)cnc2n1` (stereo not drawn), the outcome in test [14] was “inactive”. In addition, the Potency result in test [2], in test [3] and in test [9] was “inactive” in each case. The Potency in [11] is 0.0235 µM (active).
On to `NC1(c2ccc(-c3nc4ccn5c(=O)[nH]nc5c4cc3-c3ccccc3)cc2)CCC1`, for which the results for the activity in [12] and in test [13] were -25.8% and -8.08%, respectively. Moreover, the Potency result in test [2], in [3], in test [5], in [7] and in test [8] was “inactive” each time. Moreover, the outcome in test [4] and in test [6] was “inactive” throughout. Also, the Potency in [9] was 0.332 µM (active); in test [10] it was 11.8 µM (active); in [11] it was 3.72 µM (active).

Source of the values: PubChem BioAssay (NCATS).
